About 1,400 (61%) of roughly 2,300 compounds were called active. Inconclusive results (about 29%) are left out. The set was probably picked from earlier hits. Some of the results follow. Values without a mark were called inactive. Calls come from the whole dose curve; as a rule, active = well fitted inhibition curve with a large enough effect; inconclusive = small, poorly fitted or top-dose-only effect, or effect the other way; inactive = no such curve, though single readings can be large or run the other way.
Assay: Confirmation screen for delayed death inhibitors of the malarial parasite plastid, 96 hour incubation; note: nearly all actives have a fitted effect of over 60% in size
Conditions: P. falciparum luciferase growth in erythrocytes; series mostly up to 28.7 µM; activity change, negative = inhibition: at the top concentration
Method in brief: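 Two-generation (96 h, 37 C) exposure of P. falciparum carrying an integrated firefly luciferase reporter in erythrocytes, 0.1% parasitemia and 2% hematocrit final, Albumax-supplemented RPMI. Luminescence decrease measures growth inhibition.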
% is set by controls: 0 for no effect and ±100 for the full control effect; potency is the fitted concentration of half-maximal effect.

SMILES | Potency | activity change, negative = inhibition
O=c1[nH]c(=O)n(Cc2ccco2)c2c1C(C(F)(F)F)(C(F)(F)F)N=C(CCc1ccccc1)N2 | 6.31 µM (active) | –
CCc1noc(C)c1C(=O)N1CCC(CCC(=O)Nc2cccc(C)c2)CC1 | 6.31 µM (active) | –
CCOC(=O)C1(Cc2cccc(Cl)c2)CCCN(C(=O)C(C)(C)C)C1 (centres undefined) | 15.8 µM (active) | –
COc1ccccc1-c1cc(C(=O)N/N=C/c2cccs2)c2ccccc2n1 | 6.31 µM (active) | –
O=C(NC1CCCCC1)c1ccc(CS(=O)Cc2ccccc2Cl)o1 (centres undefined) | 12.6 µM (active) | –
CCN1CCN(Cc2c(O)ccc3c2O/C(=C\C=C\c2ccccc2)C3=O)CC1 | 4.47 µM (active) | –
Cc1ccc(C)c(-c2nnc(OCC(=O)Nc3cc(C)on3)c3ccccc23)c1 | 12.6 µM (active) | –
COc1ccccc1NC(=O)c1oc2ccccc2c1NC(=O)C1CC1 | 7.94 µM (active) | –
O=C(/C=C/c1ccncc1)c1ccc2c(c1)OCCO2 | 12.6 µM (active) | –
CCN(CC)c1ccc(/C=C/c2cccc[n+]2C)c(OC)c1 | 0.141 µM (active) | –
Oc1ccc(Cl)cc1CNc1cnc2ccccc2c1 | 11.2 µM (active) | –
O=C(NC1CCCC1)C(c1ccncc1)N(Cc1ccco1)C(=O)c1ccc(-c2ccccc2)[nH]1 (centres undefined) | 7.94 µM (active) | –
O=C(N/N=C/c1cccn1-c1ccc([N+](=O)[O-])cc1)c1cccnc1 | 11.2 µM (active) | –
CCc1c(C(=O)NC2CCCc3ccccc32)[nH]c(C)c1C(C)=O (centres undefined) | – | -14.9%
CCOc1ccc(C2C3=C(Nc4nc(N)[nH]c(=O)c42)c2ccccc2C3=O)cc1 (centres undefined) | 10 µM (active) | –
Fc1ccc2nc(Nc3nc4c(F)cc(F)cc4s3)sc2c1 | 10 µM (active) | –
Cc1csc(NC(=O)Cc2coc3cc(C)c(C(C)C)cc23)n1 | 12.6 µM (active) | –
Cc1ccc2c(c1)cc(C(=O)NCc1ccccc1)n2C | – | 5.14%
CCOc1cc(/C=C2\CN(CC)C/C(=C\c3ccc(O)c(OCC)c3)C2=O)ccc1O | 3.16 µM (active) | –
Nc1ccc2nc(-c3ccc(-c4nc5ccc(N)cc5[nH]4)cc3)[nH]c2c1 | 5.62 µM (active) | –

SMILES | Potency | activity change, negative = inhibition
Cc1ccc(C)c(N(CC(=O)Nc2cc(Cl)ccc2Oc2ccccc2)S(C)(=O)=O)c1 | 8.91 µM (active) | –
N#C/C(=C\c1c(Oc2ccccc2Cl)nc2ccccn2c1=O)C(=O)NC1CCS(=O)(=O)C1 (centres undefined) | 12.6 µM (active) | –
O=C(O)C1CC=CCC1C(=O)Nc1ccc(S(=O)(=O)N2CCCc3ccccc32)cc1 (centres undefined) | – | -19.2%
Cc1cccc(Oc2nc3ccccn3c(=O)c2/C=C(\C#N)C(=O)NC2CCS(=O)(=O)C2)c1C (centres undefined) | 12.6 µM (active) | –
Cc1cccc(OCC(=O)NNc2c3ccccc3nc3ccccc23)c1 | 4.47 µM (active) | –
COCCNC(=O)/C(C#N)=C/C=C/c1ccccc1[N+](=O)[O-] | 10 µM (active) | –
CCOc1ccccc1OCCC(=O)N1CCN(S(=O)(=O)c2ccccc2[N+](=O)[O-])CC1 | 11.2 µM (active) | –
Cc1cnc(CNC(=O)c2ccc3oc(Cc4ccccc4)nc3c2)[nH]1 | 14.1 µM (active) | –
Cc1ccc(Oc2nc3ccccn3c(=O)c2/C=C(\C#N)C(=O)NC2CCS(=O)(=O)C2)c(C)c1 (centres undefined) | 10 µM (active) | –
CCCCSc1nnc(-c2cc3c(C(F)(F)F)nn(C)c3s2)n1C | 10 µM (active) | –
NC(=O)c1ccc(NC(=O)C#Cc2ccccc2)cc1 | 1 µM (active) | –
COc1ccccc1N1CCN(C(=O)c2ccc3[nH]c4c(c3c2)CCCC4)CC1 | 11.2 µM (active) | –
O=C(NC(Cc1c[nH]c2ccccc12)C(=O)Nc1ccc(F)cc1)c1cccs1 (centres undefined) | 10 µM (active) | –
COc1ccc2c(C)c(CCC(=O)NC3CC3)c(=O)oc2c1C | 3.55 µM (active) | –
Cc1ccc(C)c(-c2cc(C(=O)Nc3nccs3)c3ccccc3n2)c1 | 1.12 µM (active) | –
O=C(C1CCC1)N1CCc2cc(S(=O)(=O)NCc3ccco3)ccc21 | – | -14.6%
CC(=O)c1cccc(NC(=O)CSc2ccc(-c3sc(C)nc3C)nn2)c1 | 12.6 µM (active) | –
Cc1ccc(NC(=O)/C(=C\c2ccc([N+](=O)[O-])cc2)NC(=O)c2ccccc2)cc1 | 2.82 µM (active) | –
CCOC(=O)C(CC)(CC)C(=O)/C=C/c1ccc(Br)cc1 | 6.31 µM (active) | –
Cc1ccc(C(=O)c2cc([N+](=O)[O-])ccc2N2CCOCC2)c(C)c1 | 14.1 µM (active) | –

SMILES | Potency | activity change, negative = inhibition
Clc1ccc2nc(-c3ccccn3)c(Nc3ccc4c(c3)OCO4)n2c1 | 10 µM (active) | –
CCC1S/C(=N/N=C/c2ccco2)N(Cc2ccccc2C)C1=O (centres undefined) | 10 µM (active) | –
O=S1(=O)C=C(Sc2nnc(-c3ccccc3)o2)c2ccccc21 | 14.1 µM (active) | –
O=C(CSc1c2c(nc3ccccc13)CCCC2)NCc1ccco1 | – | -8%
COc1ccc(NC(=O)CCCn2nc(C)c3c(C)n(-c4ccccc4)nc3c2=O)cc1 | 11.2 µM (active) | –
COc1ccccc1N1CCN(C2CCCN(Cc3ccc(Cl)cc3)C2)CC1 (centres undefined) | 2.51 µM (active) | –
CN(C(=O)c1cc([N+](=O)[O-])ccc1NCc1cccnc1)c1ccccc1 | 11.2 µM (active) | –
Cc1cc(C(=O)OC(C)C(=O)Nc2nc(-c3ccccc3)cs2)c(C)o1 (centres undefined) | – | -14.6%
COc1cc(CNC2CCCCCCC2)ccc1OCC(N)=O | 12.6 µM (active) | –
COc1ccc(CNCc2ccc3ccccc3c2)c(OC)c1 | 11.2 µM (active) | –
O=C(Nc1ccon1)c1nc[nH]c1C(=O)NCc1ccccc1 | 7.94 µM (active) | –
COc1ccc2[nH]cc(C(=O)CCl)c2c1 | 12.6 µM (active) | –
Cc1ccc(C)c(-c2cc(C(=O)NNC(=S)NCC(C)C)c3ccccc3n2)c1 | 11.2 µM (active) | –
CCOc1ccccc1CNC(=O)c1cc2oc3ccccc3c2n1CC | 12.6 µM (active) | –
Cc1cccc(N(Cc2ccccc2)C(=O)CSC(C)C(=O)Nc2cc(C)on2)c1 (centres undefined) | 8.91 µM (active) | –
COC(=O)c1c(-n2c(C)cc(C=O)c2C)sc2c1CCCC2 | 12.6 µM (active) | –
CC(C)c1ccc(/C=C2\SC(=S)N(CCC(=O)N3CCCCC3CCO)C2=O)cc1 (centres undefined) | 1.26 µM (active) | –
CC(C)(C)c1cc(NC(=O)CCl)n(-c2ccccc2)n1 | 8.91 µM (active) | –
Cc1cccc(-n2ncc3c2CCCC3NC(=O)C2=CC(=O)CC(C)(C)O2)c1C (centres undefined) | 12.6 µM (active) | –

Source: PubChem BioAssay AID504848 (National Center for Advancing Translational Sciences (NCATS), 2011)
